For 20 compounds, growth inhibition, inhibition and outcome results are on record in PubChem BioAssay.

A number with no mark means an inactive call. For some of these results: Results with a measured potency or affinity are listed apart. Calls of active or inactive are those of the source. Unless noted, no rule for the calls is given here.

A short description of assay [1]: antimalarial activity against Dd2 strain (AID 2302;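 active = growth inhibition above 50% at the single 2 µM test dose, taken to imply half-maximal potency below 2 µM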;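 also: 0% = DMSO untreated growth and 100% = chloroquine plus artemisinin killed control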). The note with it: P. falciparum Dd2 in RBCs, LDH growth readout, 72 h; at 2 µM; active compounds read high.
A short description of assay [2]: human hepatoma cell viability loss – ATP luminescence, cytotoxicity control for P. falciparum antimalarial project, primary screen (AID 2303;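 active = inhibition above 50%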;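 also: 0% = DMSO wells and 100% = digitonin-killed cells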). The note with it: HepG2 viability, 24-48 h, at 10 µM, active compounds read high.
Assay [3] addresses L-lactate dehydrogenase (Plasmodium falciparum (isolate CDC / Honduras)) (UniProt Q27743). The assay can be described thus: PfLDH activity inhibition – cell lysate, 3D7 strain, counter-screen for P. falciparum growth inhibition project (AID 2304).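 Also: 0% = vehicle and 100% = reference inhibitor.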 The note with it: P. falciparum 3D7 crude extract, LDH APAD/NBT absorbance; at 2 µM; active compounds read high. Background: The purpose of a counterscreen is to sort out artefacts and off-target activity.

Assay [4] can be described thus: inhibition of 3D7 malaria parasite growth – strain 3D7 (AID 2306).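 Also: 0% = DMSO wells and 100% = chloroquine plus artemisinin control wells.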 To be noted: P. falciparum 3D7 erythrocytic growth, LDH absorbance, 72 h; at 2 µM; active compounds read high.
Assay [5] addresses Calcium-dependent protein kinase 1 (Plasmodium falciparum (isolate 3D7)) (UniProt P62344). Nature of the assay: PfCDPK1 kinase inhibitors, biochemical, TCAMS library (AID 1159585; cut-off not given, nearly all actives have IC50 up to about 0.98 µM;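 also: inhibitors leave more ATP so luminescence rises with inhibition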). To be noted: recombinant PfCDPK1, Kinase-Glo ATP depletion luminescence. For orientation: Kinase-Glo reads ATP consumption through a luciferase reaction.
Assay [6] addresses Plasmodium falciparum protein kinase 6 (PK6, PF3D7_1337100) (UniProt Q8IDW1). Nature of the assay: PfPK6 kinase inhibitors, biochemical, TCAMS library (AID 1159586). To be noted: recombinant PfPK6, Kinase-Glo ATP depletion luminescence.
Assay [7] deals with Protein kinase 7 (PK7), Plasmodium falciparum 3D7 (PF3D7_0213400) (UniProt Q7YTF7). Nature of the assay: inhibition of Plasmodium PK7 catalytic activity – biochemical, TCAMS antimalarial set, Kinase-Glo luminescence (AID 1159587). To be noted: recombinant PfPK7, Kinase-Glo ATP depletion luminescence.
Chain of Protein kinase 7 (PK7), Plasmodium falciparum 3D7 (PF3D7_0213400) (Q7YTF7 1-343): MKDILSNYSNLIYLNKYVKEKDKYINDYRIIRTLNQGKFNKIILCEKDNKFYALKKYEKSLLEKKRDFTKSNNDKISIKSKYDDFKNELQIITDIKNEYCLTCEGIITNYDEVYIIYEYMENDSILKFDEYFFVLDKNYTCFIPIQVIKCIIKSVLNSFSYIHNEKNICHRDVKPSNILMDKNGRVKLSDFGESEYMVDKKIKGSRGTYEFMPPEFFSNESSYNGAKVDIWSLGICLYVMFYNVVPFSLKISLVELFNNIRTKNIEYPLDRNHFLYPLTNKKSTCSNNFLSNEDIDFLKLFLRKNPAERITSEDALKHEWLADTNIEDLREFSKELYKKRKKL
Assay [8] has as its target Calcium-dependent protein kinase 4 (Plasmodium falciparum (isolate 3D7)) (UniProt Q8IBS5). Nature of the assay: PfCDPK4 kinase inhibitors, biochemical, TCAMS library (AID 1159588; cut-off not given, nearly all actives have IC50 up to about 0.91 µM). To be noted: recombinant PfCDPK4, Kinase-Glo ATP depletion luminescence.

Chain of Calcium-dependent protein kinase 4 (Plasmodium falciparum (isolate 3D7)) (Q8IBS5 whole entry, looked up): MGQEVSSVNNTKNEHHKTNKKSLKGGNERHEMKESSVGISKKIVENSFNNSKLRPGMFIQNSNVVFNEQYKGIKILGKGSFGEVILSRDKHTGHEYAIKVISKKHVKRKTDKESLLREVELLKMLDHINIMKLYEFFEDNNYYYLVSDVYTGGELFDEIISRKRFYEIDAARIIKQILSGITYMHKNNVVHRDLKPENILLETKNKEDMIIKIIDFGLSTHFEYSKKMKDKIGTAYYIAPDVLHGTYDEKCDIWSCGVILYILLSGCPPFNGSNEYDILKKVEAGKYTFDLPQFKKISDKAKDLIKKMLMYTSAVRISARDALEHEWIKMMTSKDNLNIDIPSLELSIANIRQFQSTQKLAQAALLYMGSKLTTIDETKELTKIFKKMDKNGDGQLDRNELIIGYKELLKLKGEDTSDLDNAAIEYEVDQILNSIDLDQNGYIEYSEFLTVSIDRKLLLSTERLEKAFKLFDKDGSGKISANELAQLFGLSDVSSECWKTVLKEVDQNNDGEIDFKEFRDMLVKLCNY
Chain of L-lactate dehydrogenase (Plasmodium falciparum (isolate CDC / Honduras)) (Q27743 whole entry, looked up): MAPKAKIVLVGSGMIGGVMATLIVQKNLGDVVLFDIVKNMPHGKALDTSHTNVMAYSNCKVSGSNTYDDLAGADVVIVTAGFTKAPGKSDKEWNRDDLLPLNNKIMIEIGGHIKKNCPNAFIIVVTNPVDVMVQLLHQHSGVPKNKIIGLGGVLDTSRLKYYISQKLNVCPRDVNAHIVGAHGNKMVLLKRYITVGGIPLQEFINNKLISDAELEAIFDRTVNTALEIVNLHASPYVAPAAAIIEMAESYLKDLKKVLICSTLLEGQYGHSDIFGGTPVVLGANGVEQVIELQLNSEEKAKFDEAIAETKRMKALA
Chain of Plasmodium falciparum protein kinase 6 (PK6, PF3D7_1337100) (Q8IDW1 1-305): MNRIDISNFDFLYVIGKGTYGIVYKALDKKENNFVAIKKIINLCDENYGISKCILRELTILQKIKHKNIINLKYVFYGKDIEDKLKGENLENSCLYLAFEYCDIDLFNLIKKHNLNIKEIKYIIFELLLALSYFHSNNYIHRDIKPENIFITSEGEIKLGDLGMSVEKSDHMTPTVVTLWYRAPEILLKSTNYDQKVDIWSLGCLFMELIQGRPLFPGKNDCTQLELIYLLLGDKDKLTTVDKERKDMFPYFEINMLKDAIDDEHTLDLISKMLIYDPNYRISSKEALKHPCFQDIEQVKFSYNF
Chain of Calcium-dependent protein kinase 1 (Plasmodium falciparum (isolate 3D7)) (P62344 whole entry, looked up): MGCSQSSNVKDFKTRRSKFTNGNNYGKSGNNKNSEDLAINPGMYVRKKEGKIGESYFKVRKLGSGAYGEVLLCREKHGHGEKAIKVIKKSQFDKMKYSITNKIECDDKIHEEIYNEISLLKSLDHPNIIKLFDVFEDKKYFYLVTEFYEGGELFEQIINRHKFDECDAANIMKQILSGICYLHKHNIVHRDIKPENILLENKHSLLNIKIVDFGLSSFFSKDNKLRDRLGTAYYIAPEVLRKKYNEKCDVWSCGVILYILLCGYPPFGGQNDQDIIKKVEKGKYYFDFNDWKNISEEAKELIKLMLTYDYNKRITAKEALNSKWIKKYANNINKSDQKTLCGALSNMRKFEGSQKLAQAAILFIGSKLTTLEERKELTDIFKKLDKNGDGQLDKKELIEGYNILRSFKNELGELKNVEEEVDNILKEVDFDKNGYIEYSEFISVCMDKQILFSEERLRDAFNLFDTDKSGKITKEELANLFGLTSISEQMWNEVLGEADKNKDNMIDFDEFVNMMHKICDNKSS

What is called inhibition is the drop in the measured response relative to a control, in per cent. Take `COc1cc(CCOc2c(C)nc(N)nc2N)cc(OC)c1OC`: the values for the growth inhibition in assay [1] and in assay [4] were -3% and 93% (active), respectively. In addition, the results for the inhibition in assay [2] and in assay [3] were 59% (active) and 4%, respectively. Moreover, the result in assay [5], in assay [6], in assay [7] and in assay [8] was inactive.
`CN(C)CCNC(=O)c1ccc(-c2ccc3c(Nc4ccccc4)c(C(N)=O)cnc3c2)cc1`: the values for the growth inhibition in assay [1] and in assay [4] were 68% (active) and 99% (active), respectively. In addition, the results for the inhibition in assay [2] and in assay [3] were 9% and 6%, respectively. The outcome in assay [5], in assay [6], in assay [7] and in assay [8] was inactive.
Consider `Cc1cc(NCc2ccccc2)nc2cc(O)ccc12`, for which the growth inhibition in assay [1] was 80% (active); in assay [4], 98% (active). In addition, the inhibition is -7% in assay [2] and 6% in assay [3]. In addition, the outcome in assay [5], in assay [6], in assay [7] and in assay [8] was inactive.
Turning to `Cc1ccc(C)c(NC(=O)NCCNc2ccnc(Nc3ccc(F)cc3)n2)c1`, the growth inhibition in assay [1] is 5%; in assay [4] it was 97% (active). For the same compound, the inhibition is 21% in assay [2] and 6% in assay [3]. Further, the result in assay [5], in assay [6], in assay [7] and in assay [8] was inactive.
On to `CC(=O)c1ccccc1OCCSc1nnc(Cc2cccs2)n1C1CCCCC1`, for which the values for the growth inhibition in assay [1] and in assay [4] were 1% and 87% (active), respectively. Also, the figures for the inhibition in assay [2] and in assay [3] were 19% and -5%, respectively. The result in assay [5], in assay [6], in assay [7] and in assay [8] was inactive.
Regarding `O=C(NCCCCN1CCC(c2cccc3ccccc23)CC1)c1ccc(-c2ccc(C(F)(F)F)cn2)cc1`, the growth inhibition was 36% in assay [1] and 91% (active) in assay [4]. Moreover, the inhibition is 31% in assay [2] and 0% in assay [3]. Besides, the result in assay [5], in assay [6], in assay [7] and in assay [8] was inactive.
Consider `CC(C)CC(NC(=O)c1cc2ccccc2s1)C(=O)N1CCCCCC1c1ccc(C(C)(C)C)cc1` (stereo not given), for which the growth inhibition was 39% in assay [1] and 91% (active) in assay [4]. In addition, the inhibition was 23% in assay [2] and -2% in assay [3]. The result in assay [5], in assay [6], in assay [7] and in assay [8] was inactive.
`O=C(N[C@H]1CCN(Cc2ccc(OCCCN3CCCCC3)cc2)C1)c1cc(Cl)cc(Cl)c1`: the growth inhibition is 35% in assay [1] and 99% (active) in assay [4]. The inhibition in assay [2] was 13%; in assay [3], -1%. Also, the outcome in assay [5], in assay [6], in assay [7] and in assay [8] was inactive.
As to `COc1cc(C)ccc1S(=O)(=O)N1CCCCC(c2ccc(C(F)(F)F)cc2)=N1`, the growth inhibition in assay [1] is 89% (active); in assay [4], 92% (active). The inhibition in assay [2] was 16%; in assay [3], -1%. Besides, the result in assay [5], in assay [6], in assay [7] and in assay [8] was inactive.
As for `O=C(Nc1ccc(Cn2nc(Cl)c(N3CCCNCC3)cc2=O)cc1)Nc1ccc(-c2ccccc2)cc1`, the growth inhibition was 36% in assay [1] and 87% (active) in assay [4]. Further, the inhibition in assay [2] is 89% (active); in assay [3], 1%. Moreover, the result in assay [5], in assay [6], in assay [7] and in assay [8] was inactive.
In the case of `C=CCNC(CCCCC)c1ccc(OCCOc2ccc(C(CCCCC)NCC=C)cc2)cc1` (stereo not given), the growth inhibition was 48% in assay [1] and 88% (active) in assay [4]. In addition, the inhibition in assay [2] is 100% (active); in assay [3], -6%. Further, the result in assay [5], in assay [6], in assay [7] and in assay [8] was inactive.
`S=C(NN=Cc1ccccn1)NC1C[C@H]2C=C[C@@H]1C2` (stereo not given in full): the values for the growth inhibition in assay [1] and in assay [4] were 96% (active) and 99% (active), respectively. In addition, the inhibition is 51% (active) in assay [2] and -2% in assay [3]. Also, the outcome in assay [5], in assay [6], in assay [7] and in assay [8] was inactive.
Take `O=C(/C=C/c1ccc(Cl)cc1)NCCCCCN1CCCN(C(=O)Nc2ccc(F)c(Cl)c2)CC1`: the growth inhibition is 6% in assay [1] and 94% (active) in assay [4]. The inhibition in assay [2] is 29%; in assay [3], 1%. Further, the outcome in assay [5], in assay [6], in assay [7] and in assay [8] was inactive.
`Cc1ccc2c(=O)n(C)c(=O)n(C)c2n1`: the growth inhibition in assay [1] is -3%; in assay [4], 98% (active). Further, the inhibition in assay [2] was 15%; in assay [3], 4%. Besides, the outcome in assay [5], in assay [6], in assay [7] and in assay [8] was inactive.
Regarding `CCCCCCCCn1c2c(c(=N)c3c1CCC3)CCC2`, the growth inhibition in assay [1] is 93% (active); in assay [4] it was 99% (active). Moreover, the values for the inhibition in assay [2] and in assay [3] were 47% and -5%, respectively. In addition, the outcome in assay [5], in assay [6], in assay [7] and in assay [8] was inactive.
Regarding `Cc1cc(CNCCCCCCNCc2cccc([N+](=O)[O-])c2)ccc1O`, the growth inhibition was -1% in assay [1] and 90% (active) in assay [4]. In addition, the inhibition in assay [2] was 13%; in assay [3], -8%. Moreover, the outcome in assay [5], in assay [6], in assay [7] and in assay [8] was inactive.
Consider `CC(C)(C)NC(=O)c1ccc(Oc2ccc(OC(F)(F)F)cc2)c(NC(=O)C(C)(C)C)c1`, for which the growth inhibition in assay [1] was 2%; in assay [4], 89% (active). The inhibition in assay [2] is -11%; in assay [3] it was 3%. In addition, the result in assay [5], in assay [6], in assay [7] and in assay [8] was inactive.
For the compound `COc1ccccc1C1CCN(CCN2CCC(NC(=O)c3ccc(-c4ccc(C#N)cc4)cc3)CC2)CC1`, the growth inhibition in assay [1] is 42%; in assay [4], 99% (active). In addition, the inhibition in assay [2] was 31%; in assay [3] it was -5%. Besides, the outcome in assay [5], in assay [6], in assay [7] and in assay [8] was inactive.
On to `CC[C@H](NC(=O)c1c(N)c(-c2sccc2Cl)nc2ccccc12)c1ccccc1`, for which the results for the growth inhibition in assay [1] and in assay [4] were 92% (active) and 99% (active), respectively. For the same compound, the inhibition in assay [2] was 0%; in assay [3] it was -4%. Moreover, the result in assay [5], in assay [6], in assay [7] and in assay [8] was inactive.
In the case of `C[C@H](NC(=O)[C@H](CCCCNC(=O)OC(C)(C)C)NC(=O)OC(C)(C)c1ccc(-c2ccccc2)cc1)C(=O)OCc1ccccc1`, the results for the growth inhibition in assay [1] and in assay [4] were 1% and 97% (active), respectively. Besides, the values for the inhibition in assay [2] and in assay [3] were 4% and -7%, respectively. In addition, the result in assay [5], in assay [6], in assay [7] and in assay [8] was inactive.
